From PubChem
Statin myotox sup – protects C2C12 myotubes from simvastatin toxicity | AID 602340 | rescue of ATP level, % at 7.49 µM | ATP luminescence, 48 h; scaled: DMSO 0, geranylgeraniol control 100 | 330,000 tested, 0.78% active;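 active = mean ATP rescue above about 67%, or every replicate alone reaching that limit, limit read from the data, passing the limit was not always enough; inconclusive = no clear call, values can overlap the other calls; inactive = mean under the limit and some replicate under it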;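 note: myotubes were challenged with 10 µM simvastatin during compound exposure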
EBV LMP1 NFkB – reduces LMP1-driven NF-kappaB luciferase signal | LMP1-induced NF-kappaB luciferase reporter cells, luminescence | inhibition, % at 12.5 µM | 350,000 tested, 0.69% active | AID 504558; in the data active = inhibition above about 41%; inconclusive = no clear call, values can overlap the other calls
esBAF inh – SWI/SNF esBAF complex inhibition; reporter increase, % at 12.5 µM; 350,000 tested, 2% active; mouse ES cells, Bmi1-luciferase knock-in reporter, 24 h; 100% = twice the neutral-well signal; in the data active = activation above about 40%; inconclusive = no clear call, values can overlap the other calls;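 note: a rise in the Bmi1 reporter signal indicates esBAF inhibition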
MITF act – activators of MITF-driven TRPM1 promoter activity in SK-MEL-5 cells. activation, % at 12.5 µM. AID 588334. SK-MEL-5 TRPM1-promoter luciferase, 24 h; % of positive control, neutral wells = 0. 300,000 tested, 0.75% active;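 active = mean activation of at least 80% with every replicate also reaching 80%; inconclusive = mean reaches 80% but some replicate falls short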
TRPM1 prom inh – MITF TRPM1 promoter inhibition in SK-MEL-5 cells; AID 488899; SK-MEL-5 TRPM1 promoter luciferase, 24 h; 330,000 tested, 0.83% active; inhibition, % at 12.5 µM;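 active = mean inhibition across replicates of 60% or more, whatever share of single replicates reaches that level; inconclusive = some that reach 60%, reason not given; inactive = mean inhibition across replicates below 60%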
Wnt act – activators of Wnt/beta-catenin signaling; Wnt/beta-catenin reporter cell assay, activator, plate reader; 300,000 tested, 1.2% active; activation, % at 9.35 µM; in the data active = activation above about 30%, passing the limit was not always enough; inconclusive = no clear call, values can overlap the other calls
Of the large screens only hits and unclear results are named; the others gave an inactive call. Rows were chosen to be rich in hits. Some 4% of all compounds tested hit in one or more screens of this group.

O=C1N2CCCc3cccc(c32)C12Nc1ccccc1S2 (configuration not stated)	Statin myotox sup 152 (no result: Wnt act)
COc1ccc2oc(C(=O)Nc3ccc(C)cn3)c(C)c2c1	esBAF inh inconclusive, Wnt act 38
CSc1ncc(C(=O)Nc2ccccc2F)c(-c2ccccc2)n1	none (no result: MITF act, TRPM1 prom inh)
O=C(COC(=O)c1ccc(S(=O)(=O)N2CCCC2)cc1)Nc1ccc(F)cc1F	none
Cn1nccc1C(=O)Nc1ccc(Cl)cc1	esBAF inh 48
Cc1ccc(C)c(C(=O)Cn2ncc(Cl)c(Cl)c2=O)c1	TRPM1 prom inh 75 (no result: Statin myotox sup, esBAF inh, Wnt act)
O=C(CN1CCN(C(=O)c2cccs2)CC1)NC1CCCCC1	none (no result: Wnt act)
Cc1ccccc1-c1ncc(CN2CCN(C3CCCC3)C(CCO)C2)cn1 (configuration not stated)	none
CCCNC(=O)c1ccccc1NC(=O)c1ccccc1N(C)S(C)(=O)=O	Statin myotox sup 103
C[C@@H]1CN([C@@H](C)CO)C(=O)c2cc(-c3cncnc3)cnc2O[C@@H]1CN(C)CC1CCOCC1	none (no result: EBV LMP1 NFkB, MITF act, TRPM1 prom inh, Wnt act)
CN(c1ccc(C(=O)N2CCOCC2)cc1[N+](=O)[O-])C1CCCCC1	esBAF inh 57 (no result: Wnt act)
C=CCSc1nc(-c2ccccc2)c(C#N)c(=O)[nH]1	none (no result: Wnt act)
O=C(Nc1ccc(F)c(Cl)c1)c1ccc2sc([C@H]3C[C@H](O)[C@@H](CO)O3)nc2c1	esBAF inh 62 (no result: EBV LMP1 NFkB, MITF act, TRPM1 prom inh)
Cn1c(=O)[nH]c(=O)c2c1nc(NCCCn1ccnc1)n2Cc1ccccc1	none (no result: Statin myotox sup)
CCN(Cc1ccccc1)c1ccc(/C=N/N=C(N)N)cc1	TRPM1 prom inh 64 (no result: Statin myotox sup, esBAF inh)
CC[N+](C)(CC)CCC/C(=N/O)C(O)(c1ccccc1)c1ccccc1	Wnt act 33 (no result: Statin myotox sup, EBV LMP1 NFkB, esBAF inh, MITF act, TRPM1 prom inh)
CC(O)(c1ccccc1)c1nc(-c2ccc(Cl)cc2)cs1 (configuration not stated)	none (no result: EBV LMP1 NFkB, MITF act, TRPM1 prom inh)
Cc1ccc(NS(=O)(=O)Cc2ccccc2)cc1Cl	none
Cc1ccc(C(=O)OCCc2sc[n+](Cc3ccccc3)c2C)cc1	none (no result: Statin myotox sup, esBAF inh)
COc1cc(/C=N/Nc2nc3ccccc3[nH]2)ccc1O	esBAF inh 47
Cc1ccccc1Nc1nc(N)nc(COC(=O)[C@@H](NC(=O)c2ccco2)C(C)C)n1	none (no result: Statin myotox sup, esBAF inh)
O=C(COc1ccccc1Cl)N(Cc1cccs1)C1CCS(=O)(=O)C1 (configuration not stated)	none (no result: Statin myotox sup, esBAF inh)
COc1ccccc1-c1cc(C(=O)NC2CCCC2)no1	esBAF inh 46
O=C(CNc1cccc([N+](=O)[O-])c1)N/N=C/c1ccc([N+](=O)[O-])o1	TRPM1 prom inh 78
C=CCS/C(=N\n1cnc2ccccc2c1=O)N1CCCCC1	esBAF inh 52.8 (no result: Wnt act)
CCc1nc2ccc(C(=O)Nc3cc(-c4ccccc4)ccc3OC)cn2c1N(C)CCC(C)C	none (no result: EBV LMP1 NFkB, MITF act, TRPM1 prom inh)
Cc1cc(C)nc(SCC(=O)N2CCc3ccccc32)n1	esBAF inh 41.8
COc1ccc(NC(=S)NCC2CCCO2)c(OC)c1 (configuration not stated)	Statin myotox sup 91
CCCCC[n+]1ccn(C2=C([O-])c3ccccc3C(=O)/C2=N\S(=O)(=O)c2ccccc2)c1	TRPM1 prom inh 94
O=C(Nc1nc(-c2nc3ccccc3s2)cs1)C1CC1	Wnt act 49 (no result: MITF act, TRPM1 prom inh)
COc1cc(CO)ccc1OCc1ccc(Cl)nc1	esBAF inh 57, Wnt act 36 (no result: MITF act)
COc1cccc(CC(=O)Nc2ccccc2C(=O)N2CCOCC2)c1	none (no result: Statin myotox sup, esBAF inh, Wnt act)
CCn1c(O)c(C=NC2CCCC2)sc1=S	esBAF inh 45
Nc1ccccc1-n1cccc1	Wnt act 62 (no result: Statin myotox sup, esBAF inh, MITF act)
COc1ccc(-n2c(C)nc3sc4c(c3c2=O)CCC4)cc1	none (no result: Statin myotox sup, esBAF inh)
CCCCNC(=O)C(=O)N/N=C/c1ccc(OCc2ccccc2)cc1	none (no result: Statin myotox sup, esBAF inh)
O=C(CCc1c[nH]c2ccccc12)N1CCN(S(=O)(=O)c2ccc(F)cc2)CC1	none
Nc1ccc2c(c1)OC1(CCCC1)O2	EBV LMP1 NFkB 59, TRPM1 prom inh 62
Cc1cccc2sc(N(CCCN(C)C)C(=O)c3nc4ccccc4s3)nc12	TRPM1 prom inh 73 (no result: Wnt act)
CC(=O)Nc1ccc(NC(=O)C2Cc3c(-c4cccc(F)c4)ccnc3O2)cc1 (configuration not stated)	none (no result: EBV LMP1 NFkB, MITF act, TRPM1 prom inh)
C(/C=C/c1ccccc1)=N/N1CCN(c2ccccc2)CC1	esBAF inh inconclusive, MITF act 94
O=C(NCCc1ccccn1)c1ccc(OC2CCN(CCc3ccccc3)CC2)cc1	MITF act 80.5, Wnt act inconclusive
O=C(Nc1ccc2nc(-c3ccco3)[nH]c2c1)c1cccs1	none (no result: Wnt act)
CN(C)C(=O)C[C@@H]1CC[C@H]2[C@@H](COc3ccc(NC(=O)NCc4ccccc4)cc3C(=O)N2C)O1	none (no result: EBV LMP1 NFkB, MITF act, TRPM1 prom inh, Wnt act)
COc1ccc(S(=O)(=O)Nc2ccc3c(c2)C(=O)N([C@H](C)CO)C[C@H](C)[C@@H](CN(C)S(=O)(=O)c2cccs2)OCCCC[C@H](C)O3)cc1	none (no result: EBV LMP1 NFkB, MITF act, TRPM1 prom inh, Wnt act)
c1cncc(-c2nnc(-c3ccco3)o2)c1	none (no result: Wnt act)
CN(C)CCN(C(=O)c1ccc2ccccc2c1)c1nc2c(F)cccc2s1	Statin myotox sup 120
CN(C)C(=O)c1ccc(-c2ccc([C@H]3[C@@H](CO)N4CCCCN(CCC(F)(F)F)C[C@H]34)cc2)cc1	none (no result: EBV LMP1 NFkB, MITF act, TRPM1 prom inh, Wnt act)
CN(CC(=O)Nc1ccc(F)cc1)C(=O)COC(=O)c1cccc(N(C)C)c1	esBAF inh 47.9, Wnt act 41.2 (no result: MITF act, TRPM1 prom inh)
COc1cc(O)c(C(CC(=O)N2CCCC(C)C2)c2ccc3c(c2)OCO3)c(OC)c1 (configuration not stated)	none
Cc1ccc(NC(=S)NC(=O)c2cccs2)cc1F	esBAF inh 81, MITF act 93
Cc1ccc(C)c(OCc2nnc(N)s2)c1	none (no result: Statin myotox sup, esBAF inh, Wnt act)
COC(=O)c1nn(-c2ccc(C)cc2)c2nnc(Cc3ccccc3)c(=O)n12	Wnt act 37 (no result: Statin myotox sup, esBAF inh)
Cc1noc(C)c1S(=O)(=O)Nc1ccc2c(c1)C(=O)N([C@@H](C)CO)C[C@@H](C)[C@H](CN(C)C(=O)Nc1ccccc1)O2	none (no result: Statin myotox sup, EBV LMP1 NFkB, MITF act, TRPM1 prom inh, Wnt act)
Cc1c(C(=O)N2CCCCC2)oc2ccc(Br)cc12	none (no result: Statin myotox sup, esBAF inh)
Cc1c(C(=O)Nc2nc(-c3ccccn3)cs2)oc2ccccc12	EBV LMP1 NFkB 41 (no result: Wnt act)
CCN(C(C)=O)c1cnc(C=NNC(N)=S)c2ccccc12	none (no result: Statin myotox sup, esBAF inh)
CCCOc1ccc(N2C(=O)CC(N(CCc3ccccc3)C(=O)c3ccccc3)C2=O)cc1 (configuration not stated)	none (no result: Statin myotox sup, esBAF inh)
Cn1c(=O)c2c(O)c(Cc3ccccc3)c(=O)[nH]c2n(C)c1=O	esBAF inh 52.6
CC(C)NC(=O)Nc1ccc2c(c1)C(=O)N([C@@H](C)CO)C[C@H](C)[C@H](CN(C)S(=O)(=O)c1ccc(Cl)cc1)OCCCC[C@@H](C)O2	none (no result: Statin myotox sup, EBV LMP1 NFkB, MITF act, TRPM1 prom inh, Wnt act)
COCCn1c(NC(=S)NC(=O)C2CC2)cc(=O)[nH]c1=O	none
O=C(Nc1ccncc1)Nc1ccccc1Cl	none (no result: Statin myotox sup, esBAF inh)
COc1cccc(NC(=O)NCc2ccccn2)c1	Wnt act 37
O=C(O)CCn1cc(-c2ccc(Cl)cc2)nc1-c1ccc(Cl)nc1	none
